The list is not random: actives were taken first. Their share in the collection is about 1.3%.
Mtb betalactam = beta-lactam sensitization of Mtb H37Rv, H37Rv. AID 434955, 2010. inhibition, % at 25 µM. M. tuberculosis H37Rv growth with meropenem, percent inhibition. hit rate 0.27% among 330,000; call rule not given here;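 also: growth measured after seven days incubation then overnight dye step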
3CLpro inhibitor = SARS-CoV 3CLpro protease inhibitors, primary screen, biochemical, quenched FRET; Replicase polyprotein 1ab (Severe acute respiratory syndrome coronavirus), P0C6X7; recombinant SARS-CoV 3CLpro, quenched FRET peptide cleavage; inhibition, % at 6 µM; hit rate 0.14% among 290,000; AID 1706, 2009; in the data active = inhibition above about 12%
ugtP null kill = growth inhibition of ugtP-null S. aureus, primary screen, RN4220 ugtP deletion, OD600; 16 h; growth inhibition, % (test concentration not listed); hit rate 0.54% among 330,000; AID 1259309, 2017; in the data active = growth inhibition above about 68%
MazF activator = activators of E. coli MazEF toxin-antitoxin RNase, primary screen, biochemical, fluorescence, uHTS. Endoribonuclease toxin MazF (Escherichia coli (strain K12)), P0AE70. FAM/BHQ RNA-DNA oligo cleavage fluorescence, 5 h. activation, % at 20 µM. hit rate 0.32% among 350,000; in the data active = activation above about 50%
Target sequence (P0AE70 whole entry, looked up): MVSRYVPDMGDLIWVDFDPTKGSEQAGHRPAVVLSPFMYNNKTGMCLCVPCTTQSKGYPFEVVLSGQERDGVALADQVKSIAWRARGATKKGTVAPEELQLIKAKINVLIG
RN4220 kill = growth inhibition of S. aureus RN4220, primary screen, OD600 | 16 h | inhibition, % (concentration not given with the values) | hit rate 0.33% among 330,000 | AID 1259311, 2017; in the data active = inhibition above about 85%
CCHF vOTU inh-1 = CCHFV vOTU protease inhibitors, primary screen, biochemical, Pep-AMC substrate, fluorescence | Crimean-Congo hemorrhagic fever virus L polyprotein viral ovarian tumor (vOTU) protease … | inhibition, % at 11.5 µM | hit rate 0.55% among 370,000
CCHF vOTU inh-2 = CCHFV vOTU protease inhibitors, confirmation, biochemical, Pep-AMC substrate, fluorescence | shares compounds with CCHF vOTU inh-1 | inhibition, % at 11.5 µM | Recombinant CCHFV vOTU | hit rate 17% among 1,900
Of the large screens only hits and unclear results are named; the others gave an inactive call (follow-up assays come after a bar, where shown). Rule as the data show it, unless noted: active = inhibition above about 30%; inactive = the rest.

CC(=O)N1CCN(c2ccc(N)cc2)CC1	CCHF vOTU inh-1 38 (no result: 3CLpro inhibitor) | CCHF vOTU inh-2 inactive
CCN(c1ccc(NC(=O)COC(=O)C2CCN(c3ccc(C(F)(F)F)cn3)CC2)cc1)C(C)C	CCHF vOTU inh-1 30 (no result: Mtb betalactam, 3CLpro inhibitor) | CCHF vOTU inh-2 inactive
Cc1cccc(NC2=CC(=NS(=O)(=O)c3cccs3)c3ccccc3C2=O)c1	none (no result: Mtb betalactam, 3CLpro inhibitor, MazF activator, CCHF vOTU inh-1)
Fc1cccc(C=NNc2ccc(Cl)nn2)c1	none (no result: Mtb betalactam, 3CLpro inhibitor, MazF activator, CCHF vOTU inh-1)
Cc1ccc(C(=O)NN=Cc2ccc(-c3ccccc3[N+](=O)[O-])o2)cn1	none (no result: Mtb betalactam, 3CLpro inhibitor, MazF activator, CCHF vOTU inh-1)
COc1ccc(/C(N)=N/OC(=O)CCc2ccccc2)cc1OC	none
Cc1ccccc1S(=O)(=O)N1[C@@H](c2ccc(Br)cc2)C(C(=O)O)=CC[C@H]1c1ccc(Cl)cc1	CCHF vOTU inh-1 45 (no result: 3CLpro inhibitor) | CCHF vOTU inh-2 inactive
CCCCOCCCNC(=O)C[C@H]1C[C@@]2(C(=O)OC)C(=C[C@H](C(C)C)O[C@@H]2C2CC2)N(CCC2=CCCCC2)C1=O	CCHF vOTU inh-1 39 (no result: Mtb betalactam, 3CLpro inhibitor, ugtP null kill, MazF activator, RN4220 kill) | CCHF vOTU inh-2 inactive
Fc1ccc(C2=CC(c3ccco3)n3ncnc3N2)cc1 (configuration not stated)	none (no result: CCHF vOTU inh-1)
CCOC(=O)N1CCN(c2cc(C)c(C(C)=O)cc2F)CC1	none
COC(=O)C1=C(c2cccc(OCc3ccccc3)c2)CC2CCC1N2C(=O)NCc1cc(C)oc1C(F)(F)F (configuration not stated)	none (no result: Mtb betalactam, 3CLpro inhibitor, MazF activator, CCHF vOTU inh-1)
N#C/C(=C\c1cn(CCOc2ccccc2F)c2ccccc12)C(=O)NCc1cccs1	none
Cc1ccc(C=Nn2c(=O)c(C(C)(C)C)nn3cnnc23)cc1	none (no result: Mtb betalactam, 3CLpro inhibitor, MazF activator, CCHF vOTU inh-1)
COc1ccc(S(=O)(=O)NCC(c2ccco2)N2CCc3ccccc3C2)cc1 (configuration not stated)	CCHF vOTU inh-1 35 (no result: 3CLpro inhibitor) | CCHF vOTU inh-2 inactive
COc1ccc(C(NC(=O)CC(C)C)c2c(O)ccc3ccccc23)cc1 (configuration not stated)	none
CCOC(=O)c1cc2sc(C)cc2n1CC(=O)NCc1ccc(F)cc1	CCHF vOTU inh-1 29.9 | CCHF vOTU inh-2 inactive
O=C(CSc1nnc(-c2ccccc2)n1Cc1ccco1)Nc1ccc(OCc2ccccc2)cc1	CCHF vOTU inh-1 32 (no result: Mtb betalactam, 3CLpro inhibitor, ugtP null kill, MazF activator, RN4220 kill) | CCHF vOTU inh-2 inactive
CCOC(=O)c1cnc2cc(-c3ccc(C)cc3)nn2c1C	CCHF vOTU inh-1 29.5 (no result: Mtb betalactam, 3CLpro inhibitor, ugtP null kill, RN4220 kill) | CCHF vOTU inh-2 inactive
O=S(=O)(N=C1C=CC(=NS(=O)(=O)c2ccccc2)c2ccccc21)c1ccccc1	CCHF vOTU inh-1 71.6 (no result: Mtb betalactam, 3CLpro inhibitor, ugtP null kill, RN4220 kill) | CCHF vOTU inh-2 68.3
COc1cccc(C=NN2CCN(C3c4ccccc4-c4ccccc43)CC2)c1O	none (no result: Mtb betalactam, 3CLpro inhibitor, MazF activator, CCHF vOTU inh-1)
COc1ccc(N/C=C\C(=O)c2ccc(Br)cc2)cc1OC	none
COC(CNC(=O)c1ccc2c3c(onc13)-c1ccccc1C2=O)OC	CCHF vOTU inh-1 78 | CCHF vOTU inh-2 48
Cc1[nH]n(-c2ccccc2)c(=O)c1C(c1ccc(C(=O)O)cc1)c1c(C)[nH]n(-c2ccccc2)c1=O	CCHF vOTU inh-1 71 | CCHF vOTU inh-2 inactive
CCCCCCCCCCCCCCCC[n+]1ccccc1	ugtP null kill 100, RN4220 kill 100, CCHF vOTU inh-1 38 (no result: Mtb betalactam, 3CLpro inhibitor) | CCHF vOTU inh-2 37
CC1(C)S[C@@H]2[C@H](NC(=O)[C@H](N)c3ccccc3)C(=O)N2[C@H]1C(=O)O	none (no result: ugtP null kill, RN4220 kill)
Cc1ccc(S(=O)(=O)N2[C@@H](c3ccc(Br)cc3)C(C(=O)O)=CC[C@H]2c2ccc(Cl)cc2)cc1	CCHF vOTU inh-1 39 (no result: 3CLpro inhibitor) | CCHF vOTU inh-2 inactive
CC1CN(Cc2ccccc2)C(=S)N(c2ccccc2)C1=O (configuration not stated)	CCHF vOTU inh-1 32 (no result: Mtb betalactam, 3CLpro inhibitor) | CCHF vOTU inh-2 inactive
Cc1ccc([C@@H]2CC=C(C(=O)O)[C@H](c3ccc(Cl)cc3)N2S(=O)(=O)c2ccccc2C)cc1	CCHF vOTU inh-1 33 (no result: 3CLpro inhibitor) | CCHF vOTU inh-2 inactive
Cc1ccc2nc(-c3ccc(Cl)cc3)c(Cc3ccccc3C(F)(F)F)n2c1	none (no result: Mtb betalactam, 3CLpro inhibitor, ugtP null kill, MazF activator, RN4220 kill)
Cc1c(N=Cc2c(O)n(CCc3ccccc3)c(=O)[nH]c2=O)c(=O)n(-c2ccccc2)n1C	none
O=C(O)c1cccc(Nc2ccncc2[N+](=O)[O-])c1	CCHF vOTU inh-1 30 | CCHF vOTU inh-2 inactive
Cc1c(C)c2c(C)nn(-c3ccccc3)c2[nH]c1=O	none
Cn1c(O)c(N=Nc2ccccc2)c2ccccc21	none
